# From PubChem BioAssay AID624170 (National Center for Advancing Translational Sciences (NCATS), 2012)
# “And” between values parts separate entries of the source, which are not always exact repeats. Identical values can stand only once. The campaign covered roughly 410,000 compounds. About 850 (0.21%) were called active. Roughly 2% stayed inconclusive and do not appear here. The call rests on the fitted dose curve; in most records, active means well fitted inhibition curve with a large enough effect; inconclusive means small, poorly fitted or top-dose-only effect, or another doubt; inactive means no such curve, though single readings can be large or run the other way. For the sample, actives were picked, then their nearest neighbours and some compounds at random. More than one record can exist for a structure, and the calls need not agree.
# Target: Glutaminase kidney isoform, mitochondrial (Homo sapiens) (UniProt O94925)
# Assay: qHTS for Inhibitors of Glutaminase (GLS)
# Conditions: GLS enzymatic activity, qHTS titration; series mostly up to 45.5 µM; activity change, negative = inhibition: at the top concentration
# Summary of the method: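 Two-point fluorescence kinetic (t0, 30 min RT) for hKGA; glutamate detected via glutamate oxidase–HRP–Amplex Red. Substrate: 1 mM L-glutamine solution; buffer 45 mM KH2PO4, pH 8.2.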
# On the % scale 0 is the no-effect control and ±100 the full control effect; potency means the concentration at half of the fitted maximal effect.
# Sequence of Glutaminase kidney isoform, mitochondrial (Homo sapiens) (O94925 whole entry, looked up, canonical isoform): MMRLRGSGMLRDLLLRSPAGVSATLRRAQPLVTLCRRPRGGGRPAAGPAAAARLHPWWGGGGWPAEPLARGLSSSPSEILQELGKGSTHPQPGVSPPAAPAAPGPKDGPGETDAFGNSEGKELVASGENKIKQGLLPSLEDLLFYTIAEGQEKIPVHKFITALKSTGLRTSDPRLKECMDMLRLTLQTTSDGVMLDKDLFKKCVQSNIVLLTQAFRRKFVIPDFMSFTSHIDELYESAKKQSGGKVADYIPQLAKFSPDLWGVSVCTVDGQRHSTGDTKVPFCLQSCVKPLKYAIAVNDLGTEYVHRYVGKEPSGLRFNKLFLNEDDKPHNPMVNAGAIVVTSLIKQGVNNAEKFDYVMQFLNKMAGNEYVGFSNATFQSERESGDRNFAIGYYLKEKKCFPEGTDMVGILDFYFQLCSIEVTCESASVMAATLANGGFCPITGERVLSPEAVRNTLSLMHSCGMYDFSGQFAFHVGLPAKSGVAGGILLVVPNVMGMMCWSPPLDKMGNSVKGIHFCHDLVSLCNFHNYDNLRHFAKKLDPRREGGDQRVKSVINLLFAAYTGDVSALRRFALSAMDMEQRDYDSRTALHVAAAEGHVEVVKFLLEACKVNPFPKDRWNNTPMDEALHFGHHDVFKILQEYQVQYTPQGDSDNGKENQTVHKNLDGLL
Compound,"activity change, negative = inhibition",Potency
CN(N)c1nc(N2CCCC2)nc(N2CCCC2)n1,,14.1 µM (active)
CC(C)(O)c1ccccc1CC[C@H](SCC1(CC(=O)O)CC1)c1cccc(/C=C/c2ccc3ccc(Cl)cc3n2)c1,-5.05% (inactive),
N#C/C(=C\c1cccc(F)c1)c1nc(-c2cc3c(ccc4ccccc43)oc2=O)cs1,9.66% (inactive),
COc1ccccc1Cn1c(=S)[nH]c2cc(C(=O)N3CCN(C)CC3)ccc2c1=O,,12.6 µM (active)
CCc1ccc(NC(=O)CN2C(=O)CCSc3ccc(S(=O)(=O)N4CCCC4)cc32)cc1,-1.16% (inactive),
COCCCn1c(SCC(=O)NC2CCCC2)nnc1-c1ccccc1,-2.76% (inactive),
CCCCCCCCCc1ccc(OCCOCCOCCOCCOCCOCCOCCOCCOCCO)cc1,1.72% (inactive),
CCOc1ccc(-n2c(O)c(/C=N/Nc3nc(C)cc(C)n3)c3ccccc3c2=O)cc1,,11.2 µM (active)
CNC(=O)CN1C(=O)c2cccnc2Sc2ccccc21,6.23% (inactive),
CCOC(=O)CN1C(C(=O)c2ccccc2)=C(OC(=O)C(C)(C)C)c2ccccc2S1(=O)=O,-4.55% (inactive),
COc1ccc2c(c1)c(=O)c(S(=O)(=O)c1ccc(F)cc1)cn2CC(=O)Nc1ccc(C)cc1C,4.91% (inactive),
COc1ccc(C)cc1N(C)C(=O)c1c(C)oc2ncnc(N3CCOCC3)c12,1.19% (inactive),
Cc1ccc(S(=O)(=O)NC(=O)NN2C[C@H]3CCC[C@@H]3C2)cc1,-7.35% [at 20 µM] (inactive),
CC(=O)OCC(=O)[C@@]1(O)CC[C@@H]2[C@H]3CCC4=CC(=O)C=C[C@]4(C)[C@]3(F)[C@@H](O)C[C@@]21C,1.13% [at 20 µM] (inactive),
COc1ccc(/C=N/NC(=O)Cn2cc(C(F)(F)F)ccc2=O)cc1,6.71% (inactive),
O=C(Nc1ccc(Oc2ccccc2)cc1)C1CCN(S(=O)(=O)c2ccc(Cl)cc2)CC1,-5.18% (inactive),
Cc1ccc(-c2ncc(Cl)cc2-c2ccc(S(C)(=O)=O)cc2)cn1,5.57% (inactive),
CCOC(=O)c1cc2c(=O)n3ccccc3nc2n(CC2CCCO2)c1=NC(=O)c1ccc(C(C)(C)C)cc1 (stereo not drawn),1.12% (inactive),
O=c1oc2ccccc2cc1-c1csc(Nc2ccc(O)cc2)n1,,2.82 µM (active)
CCOC(=O)c1c(C)oc2nc(C)nc(N3CCN(c4ccc(OC)cc4)CC3)c12,55.8% (inactive),
CC1(C)NC(=O)N(CC(=O)Nc2ccc(-c3ccccc3)cc2)C1=O,-0.741% (inactive),

Compound,"activity change, negative = inhibition",Potency
COc1ccc(-n2c(O)c(C=NCC(c3ccco3)N3CCCC3)c3ccccc3c2=O)cc1OC (stereo not drawn),-0.259% (inactive),
CC1(C)OC2CO[C@]3(COS(N)(=O)=O)OC(C)(C)OC3C2O1 (stereo partly drawn),0.642% (inactive),
C[C@@H]1C[C@H]2[C@@H]3C[C@H](F)C4=CC(=O)C=C[C@@]4(C)[C@]3(F)[C@H](O)C[C@]2(C)[C@@]1(O)C(=O)CO,0.486% [at 20 µM] (inactive),
CCCCCCCCCCCCCCCCO,-4.88% (inactive),
C=C1C(=CC=C2CCC[C@@]3(C)[C@@H]2CC[C@H]3[C@H](C)CCCC(C)C)C[C@@H](O)C[C@@H]1O,-7.16% (inactive),
CCOC(=O)Nc1ccc2c(c1)N(C(=O)CN1CCN3CCCC3C1)c1ccccc1CC2 (stereo not drawn),0.588% (inactive),
O=C(CCCCn1c(=O)c2ccccc2n(CC(=O)Nc2cccc(C(F)(F)F)c2)c1=O)NCc1ccc2c(c1)OCO2,2.14% (inactive),
COc1cc(C[C@H]2NCCc3cc(O)c(O)cc32)cc(OC)c1OC,20% (inactive),
C[N+](C)(CCOc1ccccc1)Cc1cccs1 (tested in a mixture with another compound),-10.7% (inactive),
CC(C)c1ccc(S(=O)(=O)Nc2ccc(O)c(Sc3nc4ccccc4s3)c2)cc1,25.5% (inactive),
Nc1ccc2nc3c(=O)[nH]c(=S)[nH]c3nc2c1,,3.16 µM (active)
COc1ccc(C2/C(=C(/O)c3ccccc3)C(=O)C(=O)N2c2ncccn2)cc1OC (stereo not drawn),,8.91 µM (active)
Cc1cccc(CCNC(=O)c2ccc3c(c2)nc2n3CCC(C)C2)c1 (stereo not drawn),-1.52% (inactive),
CC(O)COc1ccccc1 (stereo not drawn),-9.16% (inactive),
CC1(C)SC2C(NC(=O)COc3ccccc3)C(=O)N2C1C(=O)O (stereo not drawn),,inactive and 8.91 µM (active)
C/C=C1\C2C=C(C)CC1(N)c1ccc(=O)[nH]c1C2 (stereo not drawn),-5.74% (inactive),
COc1ccc(Br)cc1CNC(=O)c1cc(=O)[nH]c2ccc(S(=O)(=O)N3CCCC3)cc12,-6.81% (inactive),
Cc1cccc(C(C)C)c1NC(=O)C(NS(=O)(=O)c1cccc2nsnc12)c1ccccc1 (stereo not drawn),-0.851% (inactive),
CCOC(=O)C1Nc2ccc(C(F)(F)F)cc2C2C=CCC12 (stereo not drawn),4.03% (inactive),
CCN(C(=O)COC(=O)/C=C/c1nc2ccccc2s1)C1CCS(=O)(=O)C1 (stereo not drawn),-13.8% (inactive),
COc1ccc(OC)c(NC(=O)Cn2c(=O)n(Cc3ccccc3)c(=O)c3ccccc32)c1,-4.18% (inactive),

Compound,"activity change, negative = inhibition",Potency
COc1cc2c(cc1OC)CC(=O)N(CCCN(C)C[C@H]1Cc3cc(OC)c(OC)cc31)CC2,33.9% (inactive),
CCOc1ccc(-n2c(O)c(/C=N/Nc3nnc(C)c(=O)[nH]3)c3ccccc3c2=O)cc1,,10 µM (active)
COc1ccc(OC)c(-n2c(=S)[nH]c3cc(C(=O)N4CCCCC4)ccc3c2=O)c1,-3.96% (inactive),
COc1cc(/C=C2/SC(=S)N(Cc3ccccc3)C2=O)cc(OC)c1O,,20 µM (active)
FC(F)(F)COc1nc(N2CCCCC2)nc(N2CCNCC2)n1,-3.1% (inactive),
C=C1C(=CC=C2CCC[C@]3(C)[C@@H]([C@H](C)C=C[C@H](C)C(C)C)CC[C@@H]23)C[C@@H](O)C[C@@H]1O,-1.61% (inactive),
CC(C)c1ccc(NS(=O)(=O)c2ccc3[nH]cc(C(=O)NC4CCCC4)c(=O)c3c2)cc1,-9.07% (inactive),
COc1ccc2c(c1)C(=O)Nc1cc(Cl)ccc1N2,,12.6 µM (active)
O=C(CC1Oc2ccccc2NC1=O)NCc1ccc(F)cc1 (stereo not drawn),-0.884% (inactive),
CCOc1ccc(N(CC)C(=O)c2cc3c(=O)oc4ccccc4c3s2)cc1,2.89% (inactive),
Cc1ccccc1NC(=O)c1cc2c([nH]c1=O)CC(C)(C)CC2=O,-24% (inactive),
Cc1cc(C)c2nc(SCC(=O)N(C)C3CCS(=O)(=O)C3)cc(C)c2c1 (stereo not drawn),-2.3% (inactive),
CC[C@]1([C@H]2O[C@@H]([C@@H]3O[C@](O)(CO)[C@@H](C)C[C@H]3C)C[C@H]2C)CC[C@@H]([C@]2(C)CC[C@@]3(C[C@@H](O)[C@@H](C)[C@@H]([C@H](C)[C@H](OC)[C@H](C)C(=O)O)O3)O2)O1,0.877% (inactive),
O=C(Nc1ccccc1Cl)N1CCC(CN2CCCC2)CC1,3.88% (inactive),
Cc1cc(C)c2nc(-c3ccco3)cc(C(=O)O)c2c1,,11.2 µM (active)
COc1ccc2c(C)c(CCC(=O)NCc3ccc(OC)c(OC)c3)c(=O)oc2c1,-10.3% (inactive),
CC(=O)O[C@]1(C(C)=O)CC[C@@H]2[C@@H]3C=C(C)C4=CC(=O)CC[C@@]4(C)[C@H]3CC[C@]21C,0.635% [at 20 µM] (inactive),
OCC(CO)NC1C[C@](O)(CO)[C@@H](O)[C@H](O)[C@H]1O (stereo partly drawn),-5.08% (inactive),
CCOc1ccc(-n2c(SCC(=O)NCc3ccccc3)nc3n[nH]c(C)c3c2=N)cc1,-24.6% (inactive),
CCOC(=O)Nc1ccc2c(c1)N(C(=O)CCCl)c1ccccc1[S@]2=O,-1.48% (inactive),
O=C(O)CCCCC(=O)O,-1.94% (inactive),

Compound,"activity change, negative = inhibition",Potency
CC(=O)NC(=O)c1ccccc1O,-5.45% (inactive),
Cc1nc2nc(SCC(=O)NC3CCC(C)CC3)nn2c(C)c1Cc1ccccc1Cl (stereo not drawn),-5.16% (inactive),
CCCOc1ccc(/C(O)=C2/C(=O)C(=O)N(CCN(C)C)C2c2ccc(OC)c(OC)c2)cc1 (stereo not drawn),9.91% (inactive),
CCc1cc2c(cc3c(=O)n(CC(=O)N4CCN(c5cc(Cl)ccc5C)CC4)ncn32)s1,2.45% (inactive),
CC1(C)OC2CC(=O)OC[C@@]23C1CC(=O)[C@]1(C)C3CC[C@@]2(C)C(c3ccoc3)OC(=O)C3O[C@@]321 (stereo partly drawn),-16.2% (inactive),
O=C(O)c1cccc(S(=O)(=O)Nc2ccc(O)cc2Sc2nc3ccccc3s2)c1,,14.1 µM (active)
CCOc1ccc(NC(=O)c2c(NC(=O)Cc3ccccc3)sc3c2CCC(C)C3)cc1 (stereo not drawn),-27.7% (inactive),
COc1ccc(OC)c(NC(=O)CSc2nc3cccnc3n2C)c1,-1.35% (inactive),
O=C(Nc1ccccc1Cl)/C(Cl)=C(\Cl)S(=O)c1ccccc1 (stereo not drawn),,1.78 µM (active)
CC1(C)[C@H](O[C@H]2O[C@H](C(=O)O)[C@@H](O)[C@H](O)[C@H]2O[C@@H]2O[C@H](C(=O)O)[C@@H](O)[C@H](O)[C@H]2O)CC[C@@]2(C)[C@H]1CC[C@]1(C)[C@H]2C(=O)C=C2[C@H]3C[C@@](C)(C(=O)O)CC[C@]3(C)CC[C@]21C,14.9% (inactive),
COc1cc(OC)c(S(=O)(=O)Nc2ccccc2C(=O)O)cc1S(=O)(=O)Nc1ccccc1C(=O)O,,5.62 µM (active)
O=S(O)CNc1ccc(S(=O)(=O)c2ccc(NCS(=O)O)cc2)cc1,-9.19% (inactive),
CCCc1c2oc(C(=O)O)cc(=O)c2cc2c(=O)cc(C(=O)O)n(CC)c12,-0.467% (inactive),
CC(=O)Oc1ccccc1C(=O)Nc1ncc([N+](=O)[O-])s1,-1.98% (inactive),
CC[C@]1(C)CC(=O)NC1=O,0.282% (inactive),
COc1cc(/C=C/C(=O)O)cc(S(=O)(=O)Nc2ccccc2SC)c1OC,22.4% (inactive),
CCOc1ccc(-n2c(C)nc3c(cnn3-c3ccc(C)cc3)c2=O)cc1,-4.38% (inactive),
FCOC(C(F)(F)F)C(F)(F)F,-0.0238% (inactive),
Cc1nc(N2CCOCC2)c2c(C(=O)NCc3cccc(Cl)c3)c(C)oc2n1,0.0319% (inactive),
CCN(CC)C(=O)CSc1nc2ccsc2c(=O)n1Cc1ccccc1Cl,-27.1% (inactive),
